The source of these data is PubChem BioAssay.

Structures are written as SMILES. Results filed as inconclusive are left out. Activity calls are given as the source filed them. Rule as the data show it, unless noted: active = inhibition above about 30%; inactive = the rest.

The nature of test [1]: Her2 expression decrease, cell viability multiplex – SKBR3 breast tumor cells, AlphaScreen, ATP viability, primary screen (AID 461;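 active = Her2 level under about 52% in both replicate screens, with viability over 70% of control, limit read from the data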;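 as to Her2 level: lower value means less Her2 protein in the cells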;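 as to viability: percent of carrier control wells set as 100% viability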). The conditions noted are these: SKBR3 Her2 protein level, 18-24 h, measured here: SKBR3 viability, ATP luminescence, at 10 µM. (In general: In Alpha technology, singlet oxygen from a donor bead excites a nearby acceptor bead.)
In test [2] the target is Receptor tyrosine-protein kinase erbB-2 (Homo sapiens) (UniProt P04626). Described as above. The conditions noted are these: 18-24 h, at 10 µM, stronger effect = lower value.
Sequence of Receptor tyrosine-protein kinase erbB-2 (Homo sapiens) (P04626 whole entry, looked up): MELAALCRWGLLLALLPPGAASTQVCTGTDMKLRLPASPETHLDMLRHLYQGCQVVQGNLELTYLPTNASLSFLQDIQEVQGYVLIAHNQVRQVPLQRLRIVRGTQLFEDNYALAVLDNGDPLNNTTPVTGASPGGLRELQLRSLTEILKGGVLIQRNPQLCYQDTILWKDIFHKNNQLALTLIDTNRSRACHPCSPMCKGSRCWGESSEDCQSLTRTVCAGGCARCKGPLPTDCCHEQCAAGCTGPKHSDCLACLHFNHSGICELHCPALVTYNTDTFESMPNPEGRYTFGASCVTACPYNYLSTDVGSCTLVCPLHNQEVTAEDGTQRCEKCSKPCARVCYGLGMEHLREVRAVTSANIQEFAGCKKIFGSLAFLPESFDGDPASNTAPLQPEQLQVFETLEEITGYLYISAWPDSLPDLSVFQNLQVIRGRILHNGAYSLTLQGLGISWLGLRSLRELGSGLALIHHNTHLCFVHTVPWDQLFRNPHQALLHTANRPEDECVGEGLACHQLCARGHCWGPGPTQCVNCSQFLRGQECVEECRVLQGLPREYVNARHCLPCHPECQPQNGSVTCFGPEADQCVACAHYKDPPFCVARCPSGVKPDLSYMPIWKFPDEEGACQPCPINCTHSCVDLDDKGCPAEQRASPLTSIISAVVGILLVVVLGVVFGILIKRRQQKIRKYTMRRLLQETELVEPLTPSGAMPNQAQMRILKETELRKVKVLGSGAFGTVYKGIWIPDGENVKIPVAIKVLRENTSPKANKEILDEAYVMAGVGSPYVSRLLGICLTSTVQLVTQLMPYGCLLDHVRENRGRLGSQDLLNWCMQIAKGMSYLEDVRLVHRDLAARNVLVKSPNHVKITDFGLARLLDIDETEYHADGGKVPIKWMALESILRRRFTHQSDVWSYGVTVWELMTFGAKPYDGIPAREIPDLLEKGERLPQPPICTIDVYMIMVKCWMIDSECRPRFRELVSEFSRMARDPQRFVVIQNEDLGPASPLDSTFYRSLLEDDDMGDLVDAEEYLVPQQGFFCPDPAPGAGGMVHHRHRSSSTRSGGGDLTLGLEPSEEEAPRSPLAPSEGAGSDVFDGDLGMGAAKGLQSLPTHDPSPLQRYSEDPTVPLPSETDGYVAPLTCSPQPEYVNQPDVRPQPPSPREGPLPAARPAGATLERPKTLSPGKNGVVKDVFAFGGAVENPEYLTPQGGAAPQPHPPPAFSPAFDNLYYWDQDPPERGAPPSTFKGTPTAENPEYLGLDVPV
Test [3] is described as follows: reduced viability of SK-BR-3 breast cancer cells – cell-based, 24 h, human, pilot screen (AID 572;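 active = viability at or below 10% of carrier control in both of two separate runs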;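 also: compound exposure lasted between 18 and 24 h rather than exactly 24 h; 100% = carrier-treated control wells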). The conditions noted are these: SK-BR-3 viability, CellTiter-Glo luminescence, at 10 µM, stronger effect = lower value.
Test [4] is described as follows: HUVEC growth inhibition – cell-based, human, primary screen (AID 575;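 active = viability at or below 30% in both replicate assays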;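 also: 100% = median of untreated cell wells with 0.1% DMSO on each plate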). Conditions: HUVEC proliferation, CellTiter-Glo luminescence, 72 h; at 10 µM; stronger effect = lower value.
Test [5] in a line: H69AR cell proliferation blockers – human, duplicate replicates, primary screen (AID 580;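 active = viability at or under a set limit in both replicates, limit being median viability minus 3 SD, cut at about 48% in these data, passing the limit was not always enough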;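 also: 100% = mean luminescence of untreated wells and 0% = no signal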). The conditions noted are these: H69AR lung tumor cells viability, ATP luminescence, 72 h; at 10 µM; stronger effect = lower value.
A short description of test [6]: MRP1 drug-resistance reversers in H69AR cells – cell-based, doxorubicin co-treatment, pilot screen (AID 601;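 active = viability loss from added drug above about 55%, and viability with drug at most 40%, in both replicates, limit read from the data, passing the limit was not always enough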). Conditions: CellTiter-Glo, 72 h, at 10 µM; for differential viability (reversal): stronger effect = higher value. Background: Cellular ATP, detected with luciferase, serves as a proxy for viable cell number.
A short description of test [7]: yeast transport mutant growth inhibition pilot in 384-well plates, post-Golgi transport modulator project (AID 636; in the data active = inhibition above about 31%). Conditions: absorbance 615 nm, about 18 h, stronger effect = higher value.
Test [8] is described as follows: growth suppression of yeast trafficking mutant, preliminary HTS, modulators of trafficking downstream of Golgi apparatus project, 1536-format plate, OD 615 nm (AID 637). Conditions: yeast transport mutant growth, absorbance 615 nm, 18 h; stronger effect = higher value.
A short description of test [9]: S. cerevisiae growth inhibition in permissive medium (OD615), pilot counter-assay for S. cerevisiae lifespan shortening project, permissive growth control (AID 705;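 active = growth inhibition above 25% in both replicates, a cutoff set 3 SD above the mean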). The conditions noted are these: OD615, 24 h, at 10 µM, stronger effect = higher value.
Test [10] can be described thus: S. cerevisiae growth inhibition in restrictive medium, OD615, pilot screen, restrictive growth control, yeast lifespan reduction project (AID 706;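 active = growth inhibition above a set limit, 3 SD over mean compound inhibition, in both replicates, cut at about 43% in these data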;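 also: modified DeaD lifespan yeast strain shifted to restrictive glucose medium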). The conditions noted are these: OD615, 48 h, at 10 µM, stronger effect = higher value.
Test [11] can be described thus: doxorubicin toxicity protection in MRP-1 cells – H69AR cells, CellTiter-Glo, duplicate, MRP-1 activator project, pilot screen (AID 807;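 active = viability increase at or above a cutoff of the median across tested compounds plus 3 SD, cut at about 8.5% in these data, passing the limit was not always enough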;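 also: compound pretreatment 18-22 h then 72 h combined with doxorubicin; 0% = doxorubicin alone and 100% = vehicle without doxorubicin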). The conditions noted are these: H69AR viability with doxorubicin, CellTiter-Glo luminescence; at 10 µM; stronger effect = higher value.
Test [12] can be described thus: viability of HCT116 without oncogenic beta-catenin – human colon tumor cells, pilot screen (AID 823;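 active = cell viability at or below a set limit in both duplicate runs, the limit being the all-compound median minus 4 SD, cut at about 23% in these data, passing the limit was not always enough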;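 also: 0% = wells killed by 20 µM Hyamine and 100% = untreated DMSO cell wells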). Conditions: HCT116 beta-catenin knockout viability, CellTiter-Glo, 60 h; at 10 µM; stronger effect = lower value.
The nature of test [13]: viability of PTEN-null HCT116 cells – cell-based, HCT116 clonal line, CellTiter-Glo, pilot screen (AID 824;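 active = viability at or below 27.92% in each of two runs, the all-compound median minus 4 SD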;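 also: 0% = 20 µM Hyamine control and 100% = vehicle cell control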). The conditions noted are these: HCT116 PTEN-deleted viability, 60 h, at 10 µM, stronger effect = lower value.
A short description of test [14]: RAM pathway blockade in budding yeast – dse1pr::URA3 reporter, 5-FOA selection, pilot screen (AID 869;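 active = inhibition over a set limit, the all-compound mean plus 3 SD, in both replicate runs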;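 also: 0% = DMSO wells with no growth and 100% = 10 µM 1-NA-PP1 with full growth; RAM network block rescues cells from 5-FOA so hits raise OD615 growth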). The conditions noted are these: S. cerevisiae dse1pr::URA3 5-FOA growth, OD615, 2 d; at 10 µM; stronger effect = higher value; strain carries analog-sensitive mutant Cbk1 kinase.
A short description of test [15]: RAM signaling pathway blockade in yeast – S. cerevisiae, Pdr1DBD-CYC8 efflux-inhibited sensitized strain, primary screen (AID 1298;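 active = RAM network inhibition above 8.4% in each of two replicates, 3 SD over the compound average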;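 also: 0% = DMSO untreated cells without growth and 100% = 10 µM 1-NA-PP1 full growth; higher means more yeast growth rescued from 5-FOA killing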). The conditions noted are these: S. cerevisiae cbk1-as DSE1-URA3 strain, 5-FOA growth OD615, 2 d; at 50 µM; stronger effect = higher value.
The mark [16] stands for this setting: H69AR cells + 2 uM doxorubicin, measured here: viability with 2 uM doxorubicin, stronger effect = lower value.
The mark [17] stands for this setting: H69AR cells, compound alone cytotoxicity.

Take `Cc1ccc(-n2c3c(cc(C(=O)NCCCN4CCOCC4)c2=O)C(=O)CC(C)(C)C3)cc1`: the viability is 109% in test [1]; 109% (inactive) in [3]; 87% (inactive) in [4]; 85% (inactive) in test [5]; 97.9% in [6] (setting [16]); 85% in [6] (setting [17]). The viability is 101% (inactive) in test [12] and 104% (inactive) in test [13]. Moreover, the Her2 level in test [2] was 110% (inactive). Moreover, the differential viability (reversal) in test [6] (H69AR cells + 2 uM doxorubicin) is -13% (inactive). The inhibition in test [7] is 0.53% (inactive); in test [8] it was -3.67% (inactive); in test [14], -0.26% (inactive). Further, the growth inhibition in [9] was -4.99% (inactive); in [10], -4.07% (inactive). Besides, in [11], the viability increase was -1.54% (inactive). The RAM network inhibition in [15] is 3.35% (inactive).
In the case of `CC(=O)Nc1cccc(Oc2nc(C)cc(C)c2C#N)c1`, the viability in test [1] was 96.5%; in test [3], 96.5% (inactive); in [4], 94.1% (inactive); in test [5] it was 87.3% (inactive); in test [6] (setting [16]), 91.7%; in [6] (setting [17]) it was 87.3%. The viability in test [12] was 107% (inactive); in test [13] it was 102% (inactive). The Her2 level in test [2] was 106% (inactive). Moreover, the differential viability (reversal) in test [6] (H69AR cells + 2 uM doxorubicin) is -4.33% (inactive). Further, the inhibition in test [7] was -2% (inactive); in test [8] it was 0.5% (inactive); in test [14], 1.34% (inactive). Moreover, the growth inhibition in test [9] was -17.1% (inactive); in [10], -19.5% (inactive). For the same compound, in test [11], the viability increase is 2.21% (inactive). In addition, the RAM network inhibition in [15] was 0.78% (inactive).
With `COc1ccc(OC)c(C2=NOC(C(=O)Nc3c(C)n(C)n(-c4ccccc4)c3=O)C2)c1` (stereo not given), the viability in [1] was 88.5%; in [3], 88.5% (inactive); in test [4] it was 84.6% (inactive); in test [5] it was 95.3% (inactive); in test [6] (setting [16]) it was 86.5%; in test [6] (setting [17]) it was 95.3%. Also, the figures for the viability in test [12] and in [13] were 99.4% (inactive) and 107% (inactive), respectively. For the same compound, the Her2 level in test [2] is 96% (inactive). Further, in test [6] (H69AR cells + 2 uM doxorubicin), the differential viability (reversal) was 8.86% (inactive). Further, the inhibition is -2.93% (inactive) in [7], -7.54% (inactive) in [8] and 0.74% (inactive) in [14]. Besides, the growth inhibition was -11.8% (inactive) in test [9] and -24% (inactive) in test [10]. In [11], the viability increase is -0.56% (inactive). For the same compound, the RAM network inhibition in test [15] was 3.94% (inactive).
In the case of `CCn1cc(C(=O)N2CCOCC2)c(=O)c2cc(S(=O)(=O)N(C)C3CCCCC3)ccc21`, the viability in test [1] was 84%; in test [3], 84% (inactive); in test [4] it was 108% (inactive); in [5] it was 106% (inactive); in test [6] (setting [16]) it was 86.7%; in test [6] (setting [17]) it was 106%. Besides, the viability in test [12] was 100% (inactive); in test [13] it was 95.8% (inactive). Also, in test [2], the Her2 level is 89% (inactive). Moreover, in test [6] (H69AR cells + 2 uM doxorubicin), the differential viability (reversal) was 19.7% (inactive). The inhibition is 0.26% (inactive) in test [7], 0.5% (inactive) in test [8] and 0.85% (inactive) in [14]. The values for the growth inhibition in test [9] and in test [10] were -13.6% (inactive) and -19.3% (inactive), respectively. Also, the viability increase in test [11] is -1.73% (inactive). Further, the RAM network inhibition in [15] was 2.09% (inactive).
In the case of `O=C1c2ccccc2C(Nc2ccc(F)cc2F)N1CCN1CCOCC1` (stereo not given), the viability in test [1] was 83%; in [3] it was 83% (inactive); in test [4], 87.8% (inactive); in test [5] it was 78.2% (inactive); in test [6] (setting [16]), 81.9%; in test [6] (setting [17]), 78.2%. In addition, the viability in test [12] is 98.8% (inactive); in test [13], 104% (inactive). Moreover, the Her2 level in test [2] is 83% (inactive). In addition, the differential viability (reversal) in test [6] (H69AR cells + 2 uM doxorubicin) was -3.69% (inactive). Also, the inhibition in test [7] is -5.73% (inactive); in test [8] it was 3.17% (inactive); in test [14], 1.3% (inactive). The growth inhibition in test [9] was 0.235% (inactive); in test [10] it was -1.68% (inactive). In addition, the viability increase in [11] is -1.58% (inactive). In [15], the RAM network inhibition is 0.93% (inactive).

For orientation: viability means a read-out of living cells in per cent, often relative to untreated cells. One may read the inhibition as the drop in the measured response relative to a control, in per cent.
